Screens (PubChem BioAssay)
This is a sample that favours compounds with a hit; in the whole collection about 9.6% have one here.
L major viab = inhibitors of Leishmania major promastigote growth; Leishmania major promastigotes, resazurin fluorescence viability; inhibition, % at 10 µM; 200,000 tested, 9% active; AID 1063; in the data active = inhibition above about 50%;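 note: promastigotes grown with compound for 44 hours at 28 °C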
Insulin prom inh = TRM-6 insulin promoter activity inhibition. TRM-6 cells (human fetal islet line), insulin promoter-eGFP reporter, imaging; reporter expression induced with tamoxifen. inhibition, % at 2 µM. 130,000 tested, 0.9% active. AID 1273;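 active = inhibition above the mean plus 3 SD, with well images judged a real hit on visual review, cut at about 60% in these data, passing the limit was not always enough; inconclusive = inhibition over the cutoff but images rejected on review; inactive = inhibition not above the cutoff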
HCT116 bCat-KO = beta-catenin-lacking colon tumor cell growth suppression; HCT116 beta-catenin knockout viability, CellTiter-Glo, 60 h; active compounds read low; viability, % at 10 µM; 140,000 tested, 1.5% active; AID 818;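 active = viability at or under a set limit, the compound median less 4 SD, cut at about 6% in these data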
Ins promoter up = MIN6 insulin promoter up-regulation; 190,000 tested, 0.3% active; AID 1625; MIN6 insulin promoter-GFP reporter, high-content imaging; active compounds read high; z-score at 5 µM;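 active = z-score above 3 at 5 µM with at least 500 cells counted in the well; inconclusive = wells under 500 cells, flagged as cytotoxic or low count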
PTEN del growth = PTEN-deleted cell growth suppression. HCT116 PTEN-null viability, CellTiter-Glo, 60 h; active compounds read low. viability, % at 10 µM. 140,000 tested, 1.2% active. AID 827;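 active = viability at or below a set limit, 4 SD under the median of all tested compounds, cut at about 3.7% in these data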;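 note: PTEN knockout HCT116 line with beta catenin targeted HCT116 as companion control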
Autophagy mod = alters autophagy in cells. calls only at 10 µM (by protocol). MEF GFP-LC3 puncta imaging; test concentration mostly 10 µM. 190,000 tested, 0.98% active. AID 463193;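 active = percentage of spot-positive cells more than 3 SD above its plate mean, without a fluorescence outlier flag or 80% toxicity; inconclusive = no clear call, values can overlap the other calls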
Of the large screens only hits and unclear results are named; the others gave an inactive call.

N#CC(C#N)=C1C=CC=CN1/C(=C\c1ccco1)C(=O)c1ccccc1	HCT116 bCat-KO 1.9, PTEN del growth 1.8 (no result: Insulin prom inh)
COC(=O)c1ccc(/C=N/Nc2nc3ccccc3[nH]2)cc1	none (no result: Insulin prom inh, HCT116 bCat-KO, PTEN del growth)
O=C(NCCC1=CCCCC1)c1ccc(Cl)cc1	none (no result: Insulin prom inh, HCT116 bCat-KO, PTEN del growth)
COc1ccc(Oc2c(Cl)cnn(-c3ccc(C)cc3)c2=O)cc1	HCT116 bCat-KO 5.5
CCN(CC)CCCNC(=O)C1c2ccccc2Oc2ccccc21	none (no result: Insulin prom inh)
Cc1ccc(OCCCC(=O)Nc2nc3ccccc3[nH]2)cc1	none (no result: HCT116 bCat-KO, PTEN del growth)
COc1ccc(OCC(=O)NC(=S)Nc2ccc3c4c(cccc24)CC3)cc1	none
O=C(c1ccc(S(=O)(=O)N2CCCCCC2)cc1)N1CCC(CN2C(=O)c3cccc4cccc(c34)C2=O)CC1	L major viab 80 (no result: Insulin prom inh, Ins promoter up)
CC(C)Oc1cccc(C(=O)NC2=NCCS2)c1	none (no result: HCT116 bCat-KO, PTEN del growth)
C/C=C(/C)C(=O)OC1c2c(ccc3ccc(=O)oc23)OC(C)(C)C1OC(C)=O (configuration not stated)	L major viab 67
CCc1ccc2c(c1)cc(CN(C(=S)Nc1ccccc1)C1CC1)c1nnnn12	Autophagy mod active (no result: Insulin prom inh)
N#CC1=C(N)Oc2c(ccc3ccccc23)C1c1ccsc1 (configuration not stated)	none (no result: Ins promoter up)
CCN(C(=O)CSc1nc2cc(C(=O)OC)ccc2c(=O)n1Cc1ccco1)c1cccc(C)c1	Ins promoter up 4.5 (no result: Insulin prom inh)
CC(NC(=O)C1CC12CCC2)c1ccccc1 (configuration not stated)	none (no result: Insulin prom inh)
Cc1ccc(Cn2c(O)c(N=O)c3ccccc32)cc1	none (no result: HCT116 bCat-KO, PTEN del growth)
Fc1ccc(C(c2nnnn2C2CCCC2)N2CCN(Cc3ccncc3)CC2)cc1 (configuration not stated)	none
Cn1c(Cl)cnc1C1CC(=O)c2cc(Cl)ccc2O1 (configuration not stated)	L major viab 100, HCT116 bCat-KO 2.8, PTEN del growth 1.8 (no result: Insulin prom inh)
OC(CNCC(c1ccc(Cl)cc1Cl)c1c[nH]c2ccccc12)c1ccccc1 (configuration not stated)	L major viab 100 (no result: HCT116 bCat-KO, PTEN del growth)
CCCC1C2CN(C(C)C)CC=C2C(C#N)=C(N)C1(C#N)C#N (configuration not stated)	L major viab 76, Autophagy mod inconclusive (no result: Insulin prom inh, Ins promoter up)
COc1ccc(Cn2nnnc2CN2CCC(O)(c3ccc(F)cc3)CC2)cc1	none (no result: HCT116 bCat-KO, PTEN del growth)
C=CCNC(=O)COc1ccc(S(=O)(=O)Nc2ccc(OCC)cc2)cc1	L major viab 59.9
Cc1ccc2c(c1)N(CCC(=O)NC(C)C)C(=O)CO2	none (no result: Ins promoter up)
O=C(COC(=O)c1ccccn1)NC1CCCCC1	none
CC1(C)Cc2noc(N)c2C(C)(C)N1OC(=O)c1ccccc1	none
c1cnc2ccc(C(c3nnnn3C3CCCC3)N3CCN4CCCC4C3)cc2c1 (configuration not stated)	L major viab 52
CC(=O)Nc1nc(C)c(-c2csc(Nc3cccc([N+](=O)[O-])c3)n2)s1	L major viab 97.5, HCT116 bCat-KO 1.8, PTEN del growth 1.7 (no result: Ins promoter up)
O=S(=O)(c1ccc(Cl)cc1)N1CCC(n2cccc2)CC1	none (no result: L major viab, Insulin prom inh, HCT116 bCat-KO, PTEN del growth, Autophagy mod)
COc1ccc(Nc2nc(NCCCN3CCOCC3)nc(N)c2[N+](=O)[O-])cc1	none (no result: L major viab, Insulin prom inh, HCT116 bCat-KO, PTEN del growth, Autophagy mod)
COC(=O)Cn1c2ccc(F)cc2c2nc(C)sc21	none (no result: Insulin prom inh)
COc1ccccc1NC(=S)N1CCNC(=O)C1CC(=O)Nc1cccc(C)c1 (configuration not stated)	none (no result: L major viab, Insulin prom inh, HCT116 bCat-KO, PTEN del growth, Autophagy mod)
C=C(C)c1cccc(C(C)(C)NC(=O)N2CCN(CC)CC2)c1	none
COC(=O)C1=C(C)N(c2ccc(Cl)c(Cl)c2)C(=O)C1	L major viab 80.4, HCT116 bCat-KO 3.6, PTEN del growth 3.6
O=c1cc(-c2ccccc2F)oc2ccccc12	none (no result: Ins promoter up)
Cc1ccc2nc(SCC(=O)Nc3cc([N+](=O)[O-])ccc3F)[nH]c2c1	none (no result: Insulin prom inh)
Cc1ccc(-c2nc(CSc3nc4ccccc4c(=O)n3C)cs2)cc1	L major viab 76
Cc1occc1-c1nnc(SCC(=O)NC2CCCC2)n1-c1ccccc1	none
COc1cccc2sc(Nc3nnc(-c4ccccc4Cl)o3)nc12	L major viab 97, Autophagy mod active (no result: Insulin prom inh, Ins promoter up)
CCOC(=O)c1cnn2c(C(F)(F)F)cc(-c3ccccc3)nc12	none (no result: Ins promoter up)
COc1ccc(C(c2c(C)[nH]n(-c3ccccc3)c2=O)c2c(C)[nH]n(-c3ccccc3)c2=O)cc1OC	L major viab 88
O=C(Nc1cccc(-c2nc3ncccc3o2)c1)c1ccccc1	L major viab 100 (no result: HCT116 bCat-KO, PTEN del growth)
CC1CCN(CCOc2ccc(OCc3ccccc3)cc2)CC1	L major viab 99
Cc1ccc(S(=O)(=O)c2c(N)n(-c3ccccc3)c3nc4ccccc4nc23)cc1	none (no result: Insulin prom inh)
N#Cc1c(NCCN)nc(-c2ccccc2)c2c1CCCC2	L major viab 85 (no result: Ins promoter up)
O=C(NCCCc1ccccc1)c1cc([N+](=O)[O-])ccc1Cl	none (no result: Insulin prom inh, HCT116 bCat-KO, PTEN del growth)
O=C(COC(=O)C1CC1)Nc1ccccc1Sc1ccccc1	none
CC(C)Cc1nc2oc3c(NCCCN4CCOCC4)ncnc3c2c2c1CCC2	L major viab 58 (no result: Ins promoter up)
NNc1nc(Nc2ccccc2)nc(N2CCCCC2)n1	L major viab 100
CCOC(=O)N1CCC(N2Cc3cccc(C(=O)O)c3C2=O)CC1	none (no result: Insulin prom inh)
O=C(/C=C/c1ccccc1)Oc1cccc2cccnc12	none (no result: L major viab, Insulin prom inh, HCT116 bCat-KO, PTEN del growth, Autophagy mod)
C/C(=N/NC(=O)c1ccco1)c1cccc(NC(=O)c2ccc(C)o2)c1	L major viab 66 (no result: Ins promoter up)
C=CCn1c(SCc2cc(=O)n3cc(C)ccc3n2)nnc1-c1cccc(C)c1	L major viab 52
O=C1/C(=N\S(=O)(=O)c2cccs2)C([n+]2cccc(Cc3ccccc3)c2)=C([O-])c2ccccc21	Ins promoter up 6.8 (no result: L major viab, Insulin prom inh, HCT116 bCat-KO, PTEN del growth, Autophagy mod)
Cc1cccc(NC(=O)c2cccc(N3C(=O)C4C5CCC(C5)C4C3=O)c2)c1C (configuration not stated)	none (no result: Insulin prom inh)
Cc1ccc(N=Nc2c(C)[nH]n(C(N)=S)c2=O)cc1	none (no result: HCT116 bCat-KO, PTEN del growth)
CCC(CC)c1nnc(NC(=O)c2ccc3ccccc3n2)s1	L major viab 78
O=C(N/N=C1\CCCc2ccccc21)c1ccc([N+](=O)[O-])cc1Cl	L major viab 93.6
O=C(CSc1nc2ccccc2s1)NNC(=S)Nc1ccccc1	none
O=C(Nc1ccccc1Cl)NC1(C(=O)N2CCCC2)CCCCC1	HCT116 bCat-KO 0.7, PTEN del growth 0.8 (no result: Ins promoter up)
S=C(Nc1ccc(Br)cc1)N1CCn2cccc2C1c1cccnc1 (configuration not stated)	L major viab 96 (no result: HCT116 bCat-KO, PTEN del growth)
CCC(c1nnnn1C1CCCC1)N1CCN(Cc2ccccc2)CC1 (configuration not stated)	L major viab 81 (no result: Ins promoter up)
CCOc1ccc(-c2cc(CCCC(=O)NCCc3ccccc3)no2)cc1	Insulin prom inh 75.0 (no result: Ins promoter up)
Cc1ccc(NC(=O)C2=C(O)CCn3c2nc2ccccc23)cc1	L major viab 57
CNC(=S)N/N=C1\CC(c2ccccc2)Oc2ccccc21 (configuration not stated)	none (no result: HCT116 bCat-KO, PTEN del growth)
Cc1ccc(-c2nc3ncccc3o2)cc1NC(=O)c1ccccc1	none (no result: L major viab, Insulin prom inh, HCT116 bCat-KO, PTEN del growth, Autophagy mod)
CC(=O)c1cccc(CN2CCN(Cc3ccccc3)C(CCO)C2)c1 (configuration not stated)	none (no result: Insulin prom inh, HCT116 bCat-KO, PTEN del growth)
Cc1ccc2c(c1)NC(=O)C(CC(=O)NC1CCCCC1C)O2 (configuration not stated)	none (no result: Insulin prom inh, Ins promoter up, Autophagy mod)
O=C(CSc1nnc(Cc2cc(=O)[nH]c(=O)[nH]2)n1-c1ccc(F)cc1)NC1CCCC1	none (no result: Insulin prom inh)
Cc1oc(-c2ccc(Cl)cc2)nc1CS(=O)CC(=O)NCCCN(C)C1CCCCC1 (configuration not stated)	L major viab 100
CCOC(=O)CSc1nnc2n(C3CCCCC3)c(=O)c3c4c(sc3n12)CCCC4	none
Brc1cccc(OCCCCN2CCCCC2)c1	L major viab 98
FC(F)(F)c1cccc(NC(=S)NCc2ccc(Cl)cc2)c1	none (no result: HCT116 bCat-KO, PTEN del growth)
CC(=O)Nc1ccc(N2CCN(Cc3ccccc3F)CC2)cc1	L major viab 50
CCOc1cc(/C=N/n2cnnc2)ccc1O	none
